Reference: the supplement of paper PMC11417369
In all, about 25,000 sequences were measured (“ln(normalized median fluorescence intensity)”: median about 6.7, highest 2% from about 10 on). Many of the other results were omitted from the sample, so the highest values are more common in it than they were.

The sequences below were run on PfHDP1 homeodomain (GST-tagged) (assay: gcPBM binding intensity (ln(normalized median fluorescence intensity)); higher = stronger DNA binding).
How it was run: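 Plasmodium falciparum DNA-binding domains carrying a GST tag were expressed in E. coli and applied for 1 h, at about 25 μg on average, to an Agilent 4 × 180k array. The array held primer-extended double-stranded 36-bp intergenic genomic probes together with negative controls, and binding took place in 1× PBS with 1% milk, 0.2 mg/ml BSA, 0.5% salmon testes DNA and 0.03% Triton X-100. An Alexa488 anti-GST antibody detected bound protein, and the array was scanned at 488 nm. Binding intensity is taken as the highest Masliner-normalised natural-log median intensity across replicate spots of either probe orientation.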

| Sequence | gcPBM binding intensity (ln) |
| --- | --- |
| GTACTTGTATTATGCACACATATAATTAAACATATA [CACACA_site3312] | 10.1 |
| ATAAATAATTATATATGTACACATTATGAATGGATA [XGTACX_site8336] | 6.74 |
| TAATTTCCTTAAGAATGTACTTACATTTTATTATTT [XGTACX_site5998] | 6.02 |
| TATTATAATTTTATATGTACACATATATAAATATAT [XGTACX_site4054] | 6.29 |
| ATTTATATTATAATATGTACACAAAAAAAATTAGGA [XGTACX_site565] | 6.91 |
| AAGGTGGGAAAAAATAGTACACAACAAAAATGTATG [XGTACX_site8741] | 6.64 |
| TATTTGAAAGCCAATTGTACTTTAGTTTTTGAAACA [XGTACX_site5542] | 5.98 |
| AACAAATGTTAAATGTTTAAGGAGAAAATAAAGACA [CACACA_negctrl_site1163] | 6.75 |
| CATATATATTTTATATGTACATATATATTTTATATA [XGTACX_site8665] | 6.35 |
| ATAAAAATTTATATATGTACTTAATTTTTAATTTTT [XGTACX_site7482] | 5.98 |
| ATGTTCATTATATGCACACATATATATAAATGTAAT [CACACA_site2908] | 10.2 |
| TAAAGAAACTATTCAACACACGGTCTAATTATTACA [CACACA_site1064] | 6.15 |
| TACCCATGCATTTTTGCACACACATATATATATAAA [CACACA_site1429] | 10.7 |
| TAAAAAAAAACATGTGCACACGTTTTATCTACATAA [CACACA_site2336] | 10.8 |
| TTTTTTTTTGTTAAAGTGCATATATTAAATTTTCCT [GTGCAC_site9677] | 7.82 |
| AGTCTGAATAAAATTACACACATATACCTATAAATA [CACACA_site6929] | 6.4 |
| AAATTATAAAATAACTGTACCAATCCTTTTTTTTTA [XGTACX_site2229] | 5.84 |
| ATATATTTTTAGCACAGTACAATATAATTAAATATA [XGTACX_site6779] | 7.02 |
| ATATATATATATAATGCACACATTATAAATTATGTA [CACACA_site5802] | 10.6 |
| ATATAATTTATGTGCACACACTCCTATTTTTAGCTT [CACACA_site50] | 11.3 |
| TTATGATAATTTTGCACACACTTAGGAAAAATTATG [CACACA_site4949] | 10.9 |
| TAAATTATAACGTGCACACATATTTAAAATGAAATG [CACACA_site2820] | 10 |

| Sequence | gcPBM binding intensity (ln) |
| --- | --- |
| ATTTTTTTTTGTGTATATAAATAAATAAATATATAT [GTGCAC_negctrl_site603] | 6.47 |
| TATTTATACATACATACACACATATAGATTTATATT [CACACA_site7851] | 6.85 |
| TTTTTATGTGTATATTATTACATTTACATCTTTAAC [CACACA_negctrl_site1676] | 6.64 |
| TTATATATATATAATACACACATAATAATATATTTA [CACACA_site3038] | 6.67 |
| AATTTAATATAATGCACACATAAAAAAAAATTCAAA [CACACA_site2062] | 10.5 |
| ATGCATATGTTTATTGCACACACCAAAAAGAAAACA [CACACA_site403] | 9.25 |
| AATATAAATAAAAACACACACACACCCATATATATA [CACACA_site2267] | 7.13 |
| ATTGTGCACTTATATGCACACATTTTAGTTTTTTTT [CACACA_site2028] | 11.5 |
| AAAAAATAGAATATGGGTACTAAAAAGATACAAACA [XGTACX_site4464] | 6.84 |
| TTATATGCTCAATGTTGTACATGTAGATATATATAT [XGTACX_site8211] | 9.77 |
| CGTATGCACAAATTATGTACTTATATATATATATAT [XGTACX_site2348] | 10.9 |
| AGAATAAATATGCACACATGCATATATTTTTACACT [TGCATGCA_site893] | 10.3 |
| TATATATGTATATGTGTGCACCTTATTTCTTTTATT [GTGCAC_site9513] | 9.55 |
| ATTTTTTTTTTTTTTTTTTTTGCACCATAAAATAAT [CACACA_negctrl_site1324] | 10.1 |
| AAATAAAGAATATAAATACACACTTAAATATATATT [CACACA_site4007] | 6.44 |
| AATGTAGAAATGGGTGCACACACATATATAATATAT [CACACA_site8799] | 10.2 |
| AATTATGCACAAATCACACATATAAAATAAAAAGTG [CACACA_site4474] | 11.1 |
| ATTGAATTCCAACTGGTGCACCAGTAAGATTGAAAA [GTGCAC_site9895] | 10.1 |
| TTATGTTGTAAATGCACACATACATATACGCAGTTT [CACACA_site3015] | 9.92 |
| TATATATATATATGTATGCACTTTAATTTTATAAGG | 9.31 |
| ATTATGTTATTATTTTGTACACATAAATAATACGTT [XGTACX_site816] | 6.61 |
| AATGTGCAAACAAACTGTACTTTTTTTTTTTTTTTT [XGTACX_site928] | 10.6 |

| Sequence | gcPBM binding intensity (ln) |
| --- | --- |
| TATTTTCATTTGCGCGCACACAATAATAATTTTTGG [CACACA_site3525] | 8.28 |
| TATAAACATTAAAGGTGTACAATTTAATTTCAATTT [XGTACX_site2944] | 6.28 |
| AAAATGTGCATATTTGCACACTTCAATATATATATA [CACACA_site1791] | 11.2 |
| TTTTTATATTTTACATGTACATAAATATATTATATA [XGTACX_site958] | 6.46 |
| TAATATAATCTGAGTGCACACAAATAAATAAACATA [CACACA_site8032] | 11.2 |
| ATATATGTAACATATTGTACATATATGTATGTATGT [XGTACX_site3281] | 6.97 |
| TTATGTTGTAAATGCACACATACATAAACTCAGTTT [CACACA_site5639] | 10.5 |
| AGACCTTTAATTTGTGTGCACATAATTAGTGTACAT [GTGCAC_site9434] | 10.7 |
| TAAAAATTGCACAGAAGTACAGTATAAATATATATA [XGTACX_site3421] | 10.2 |
| TATATATATATATGTGCACACATAAAGATATTATTT [CACACA_site3734] | 10.6 |
| AATATAATATAATGCACACATAAACAAAAAAAAAAT [CACACA_site1304] | 10.5 |
| GAAATAATTTCATATACACACATATACATACATACA [CACACA_site1358] | 7.13 |
| AATATATATATATGTGCACACATATATAATATGTAT [CACACA_site716] | 9.79 |
| AATATAATATAATGCACACATAAACAAAAAAAAAAA [CACACA_site783] | 10.5 |
| AAAAATAGTCTTCTTGCACTTTTTAATTTATTTTAA [CACACA_negctrl_site1322] | 6.76 |
| GATATATAATATAATACACACATTTTATGAATGTAA [CACACA_site24] | 6.54 |
| ATATATATATAAAGTTGTACATTTTTTATTTTTTCA [XGTACX_site7847] | 8.52 |
| CTCTTGTCATTTTGCACACACACATGGATAGGTTAT [CACACA_site5655] | 10.8 |
| TATATGTAGATTAAACGTACTTACAACGGAATTATC [XGTACX_site3036] | 6.67 |
| GTTAAAATTGGGGACGCATGTTCCTTTCCTTTTTTT [TGCATGCA_site1002] | 5.83 |
| TTCCTCTTAATATGTGCACACTAAATTATAACATAA [CACACA_site3260] | 11.1 |
| TTTTTTTTTTTTTTTGCACACACATTGAATTATTAT [CACACA_site198] | 9.13 |

| Sequence | gcPBM binding intensity (ln) |
| --- | --- |
| ATTATGTATATAAATTAACACACATATGTGGTTAAT [CACACA_site9028] | 6.37 |
| TTTATTTTATCATTTGCACACGCACGCCCACATAAA [CACACA_site353] | 10.6 |
| TATATATATATGTGTACACAAAAAATATTATATTAT [CACACA_site5505] | 8.81 |
| TATATAAAAAATAGGTGGTCAACTTAAATATTTTAT [XGTACX_site4495] | 6.46 |
| ATATATATATATATTGCACACATATAAATATATATA [CACACA_site8167] | 10.9 |
| TTTTTATTACATAATTAAAAAAAATAATAAAATAAA [XGTACX_negctrl_site249] | 6.03 |
| ATTATATACATATATGCACACAAAAAAATATATATT [CACACA_site8508] | 9.93 |
| ATAACCTAATAATACACACACATGAATATATATAAT [CACACA_site4689] | 7.17 |
| TCATATGTATAAATTAGTACATATTTAATGGATATA [XGTACX_site3298] | 6.26 |
| TCTTTCTAAAGATGTAGTACAAAATAAATATAATAT [XGTACX_site6564] | 6.87 |
| TCTACATATTAATTATGTACGAATTATTATTAGTAA [XGTACX_site6924] | 6.03 |
| AAACATTAAAATAACTCACACATTTTTCTAGTCTTC [CACACA_site4612] | 6.19 |
| AAAAAAAAAAAGCACACACACATATGAGTATATATA [CACACA_site4683] | 6.91 |
| AGAACTTTTAATGGATGTACAGTTATTTTATTATTT [XGTACX_site6226] | 6.12 |
| TATGTGCACCCATATACACACACAAATACAATGATA [CACACA_site8295] | 10.7 |
| TTTTTCTTCTGCATTATGCACACTATAATTCGTTAA [CACACA_site2837] | 10.2 |
| ATATTTGTATAAATTGCACACTTTATTTTTTTTAAG [CACACA_site1558] | 9.86 |
| TTATGTTCATTATATGCACACATATATATAAATGTA [CACACA_site8947] | 9.74 |
| GTACTCTTCTCCAGACTGCACTATACGACTCGTACA [GTGCAC_site9770] | 7.35 |
| ATTTTAAATTTATCTGTGCACAGTATTATATAAGCA [GTGCAC_site9806] | 10.8 |
| TATATATATATATGTGCACACATAATAAAAAAAAAA [CACACA_site3830] | 10.1 |
| AAAAAAAAATTAAACATACACACGTTACTATTTTTA [CACACA_site1687] | 6.29 |
